An excerpt weighted towards active compounds, which were near 6.1% of everything screened.
Hsp90 block: displaces geldanamycin probe from tumor Hsp90; NCI-N417 lysate Hsp90, Cy3B-geldanamycin FP displacement; inhibition, % at 30 µM; hit rate 0.35% among 64,000; AID 429;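 active = inhibition above 50%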;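 note: 0% = tracer plus lysate wells and 100% = tracer alone without lysate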
M1 antag: antagonists of rat M1 muscarinic receptor. P08482. CHO-M1 cells, Fluo-4 calcium, ACh EC80 antagonist mode; stronger effect = lower value. B-score at 10 µM. hit rate 3.4% among 64,000. AID 628;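 active = calcium fluorescence response, raw or row-and-column corrected B-score, differing from the plate sample mean either way at a set confidence level, mostly lower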
Cdc25B inh: inhibitors of human Cdc25B phosphatase. hit rate 0.1% among 65,000. inhibition, %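 (compounds tested at 10 µM final in the well)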. recombinant Cdc25B, OMFP fluorescence Ex485/Em525. AID 368; in the data active = inhibition above about 50%
Target sequence (P30305 whole entry, looked up): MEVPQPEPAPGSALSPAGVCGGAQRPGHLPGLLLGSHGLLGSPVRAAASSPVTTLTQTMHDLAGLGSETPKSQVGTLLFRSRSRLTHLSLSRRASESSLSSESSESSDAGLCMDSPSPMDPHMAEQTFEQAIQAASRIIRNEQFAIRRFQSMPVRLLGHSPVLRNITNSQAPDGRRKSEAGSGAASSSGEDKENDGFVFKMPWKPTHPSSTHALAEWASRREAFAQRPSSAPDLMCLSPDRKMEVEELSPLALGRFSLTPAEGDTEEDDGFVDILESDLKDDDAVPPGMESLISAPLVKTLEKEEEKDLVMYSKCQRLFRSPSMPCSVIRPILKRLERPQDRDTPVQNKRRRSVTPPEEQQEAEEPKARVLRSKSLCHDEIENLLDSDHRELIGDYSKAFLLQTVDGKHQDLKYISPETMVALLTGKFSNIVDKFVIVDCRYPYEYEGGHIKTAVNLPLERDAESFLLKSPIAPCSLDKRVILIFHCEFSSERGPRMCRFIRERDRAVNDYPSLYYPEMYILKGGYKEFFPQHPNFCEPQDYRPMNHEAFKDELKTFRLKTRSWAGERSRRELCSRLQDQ
MMP-13 inhibitor: inhibitors of human MMP13 | P45452 | inhibition, % at 4 µM | AID 570 | hit rate 0.07% among 65,000 | MMP-13 fTHP FRET cleavage, Mca fluorescence;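 active = inhibition above the mean of compound-free control plate wells plus 3 SD, cut at about 14% in these data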;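 note: 0% = DMSO wells and 100% = wells with reference MMP-13 inhibitor after basal subtraction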
M1 ag: agonists of M1 muscarinic receptor; CHO-M1 cells, Fluo-4 calcium fluorescence, agonist mode; stronger effect = higher value; B-score at 10 µM; hit rate 3% among 64,000; AID 626;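 active = fluorescence rise, raw or as B-score row- and column-corrected plate score, outside the 99.7% band of its plate's samples, either direction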
MKP-1 inh: blocks human MKP-1 phosphatase activity; hit rate 0.15% among 65,000; AID 374; inhibition, %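 (compounds tested at a single concentration somewhere between 10 and 100 µM)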; P28562; recombinant MKP-1, OMFP hydrolysis fluorescence;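 active = inhibition above about 50%, limit read from the data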;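 note: 0% = DMSO max control wells and 100% = wells with enzyme stopped by NaOH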
M1 antag conf: M1 muscarinic receptor (rat) antagonism, confirmed | shares compounds with M1 antag | CHO-M1 cells, Fluo-4 calcium, ACh EC80 antagonism; stronger effect = lower value | calcium response (max-min fluorescence) at 10 µM | hit rate 43% among 1,700;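 active = calcium response below the same-plate mean of wells given acetylcholine alone at its 80%-effect dose, minus 3 SD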;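 note: raw fluorescence intensity difference in arbitrary instrument units and not normalized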
mGluR4 antag: acts on human mGluR4 in M1 antagonist selectivity test; CHO-mGluR4 calcium flux, Fluo-4 fluorescence, glutamate EC80; stronger effect = lower value; fluorescence response (max-min) at 10 µM; shares compounds with M1 antag; hit rate 0.9% among 1,700;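 active = fluorescence response below the plate's average for near-maximal glutamate wells, less 3 SD of those wells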;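 note: raw unnormalized fluorescence span taken in the window right after glutamate addition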
* marks the source's active call; other numbers are inactive results; / = no result given.

SMILES	Hsp90 block	M1 antag	Cdc25B inh	MMP-13 inhibitor	M1 ag	MKP-1 inh	M1 antag conf	mGluR4 antag
CC(C)[C@H](NC(=O)OCc1ccccc1)C(=O)N[C@H](C=O)Cc1ccccc1	1	/	/	/	/	/	/	/
CCN(CC)CCOc1ncnc2c1oc1ccccc12	1	-1.6*	7	0	0.091	-14	584*	198
COc1cc2c(cc1OC)C(C(=O)N1CCN(c3ccccn3)CC1)C(c1cccs1)N(C)C2=O (configuration not stated)	-5	-2.1*	-6	-19	0.51	11	604	239
COc1ccc(CCNCc2csc3nc4ccccc4n23)cc1OC	-2	0.42	0	2	0.039	-27	/	/
CN(C)c1ccc(C(=O)OCC(=O)NC2CCCCC2)cc1	-2	0.46	-16	4	0.12	-2	/	/
CCN(CC)c1ccc(C2C(C(=O)OCCOC)=C(C)NC3=C2C(=O)CCC3)cc1 (configuration not stated)	-1	-10*	-17	-6	-0.47	11	222*	200
COCCCn1c(=N)c(C(=O)NCc2ccc3c(c2)OCO3)cc2c(=O)n3cccc(C)c3nc21	-4	-7.1*	5	-10	0.61	-14	90*	204
O=C1CC(Cc2ccccc2)C(=O)N1Cc1ccco1 (configuration not stated)	-3	-0.15	3	3	-0.15	15	/	/
O=C(OCC#CCSc1nnc(-c2ccccc2)o1)c1cccs1	-1	-0.97	-2	-1	0.018	-13	/	/
Cc1occc1C(=O)NC(C)C1CCCO1 (configuration not stated)	-10	0.19	3	-1	-0.24	23	/	/
Fc1ccc(COc2ccc(/C=N/n3cnnc3)cc2)cc1	-3	1.4	6	10	1.8	17	/	/
COc1cc(NC(=O)c2cccs2)c(OC)cc1NC(=O)CCn1nnc2ccccc21	1	-0.46	-1	3	0.72	24	/	/
COc1cc2[nH]c(=O)n(CCC(=O)N3CCN(c4cccc(C)c4C)CC3)c(=O)c2cc1OC	/	1.1	-8	7	-0.43	37	/	/
N=C1C(c2ccccc2)=C(O)CN1c1ccc2c(c1)OCO2	5	-0.4	-11	-2	1.1	5	/	/
Cc1cccc(C)c1OCC(=O)Nc1cccc(NC(=O)c2ccco2)c1	-4	0.58	-5	1	-0.11	-4	/	/
COc1ccc(-c2cc(C(F)(F)F)nc(SCCC(=O)N3CCN4CCCC4C3)n2)cc1 (configuration not stated)	-2	-3.4*	7	-15	0.066	7	310*	248
c1ccc(CCN2CN(CCCN3CCOCC3)c3nc4ccccc4n3C2)cc1	2	-1.9*	1	2	-0.23	22	442	187
COC(=O)c1c(NC(=O)CSc2nnc(Cn3nnc4ccccc43)n2C)sc(C)c1C	-2	-2.4*	2	5	1.3	30	430*	255
Cc1ccc(N(C(C)C(=O)Nc2ccccc2C(=O)N2CCOCC2)S(C)(=O)=O)cc1C (configuration not stated)	-3	-0.94	-4	5	0.87	2	/	/
CC1(C)Cc2c(sc3c2C2=NCCN2C=N3)CS1	-7	-5.4*	12	-8	-0.36	-11	411*	254
O=C(CNC(=O)Cn1ccc2ccccc2c1=O)NCCCN1CCCCCC1	/	-0.39	-3	-1	-0.007	4	/	/
COc1ccccc1C(=O)Nc1ccccn1	1	0.55	-39	1	-0.18	-12	/	/
COc1cc(OC)c(C2N(c3ccc(Cl)cc3)C(=O)C3CCCN32)cc1OC (configuration not stated)	-7	1.1	-11	-2	-0.25	0	/	/
COCCNC(=O)C(c1cccs1)N(C(=O)Cn1nnc2ccccc21)c1cccc(C)c1 (configuration not stated)	-3	-18*	-6	-2	-0.47	1	679	234
Cn1nnnc1Sc1nc(-c2cccnc2)nc2ccccc12	-7	0.042	1	-1	0.11	1	/	/
SMILES	Hsp90 block	M1 antag	Cdc25B inh	MMP-13 inhibitor	M1 ag	MKP-1 inh	M1 antag conf	mGluR4 antag
CCOC(=O)c1sc2ncnc(NCC(c3cccs3)N(C)C)c2c1C (configuration not stated)	-8	-3.4*	9	-42	-0.23	28	496*	188
Cc1cccn2c(=O)c3cc(C(=O)NC(C)c4ccccc4)c(=N)n(CCCn4ccnc4)c3nc12 (configuration not stated)	-2	-2.9*	14	-439	-0.67	10	317*	200
O=C(Cc1ccc(Br)cc1)c1ccc(O)cc1O	-2	-0.31	-8	0	-0.72	8	/	/
O=C(CN1CCCC(O)C1)N1c2ccccc2Sc2ccc(C(F)(F)F)cc21 (configuration not stated)	-5	-11*	-6	-3	0.41	6	16*	227
Cc1ccc2ccc(S(=O)(=O)n3nc(C)cc3C)cc2c1	-3	-2*	-2	8	-1.3	7	443*	269
Cc1onc(-c2c(F)cccc2Cl)c1C(=O)NCc1ccco1	32	0.0022	7	4	-0.12	1	/	/
CC(C)(C)c1ccccc1OCCN1CCCC1	0	-11*	3	1	0.12	5	176*	209
COc1cc(NC(=O)c2c(F)c(F)c(F)c(F)c2F)c(OC)cc1Cl	3	-2.9*	-11	1	-0.11	9	529	148*
CCOC(=O)CN1C(=O)C(CC)Oc2ccc(Cl)cc21 (configuration not stated)	-2	-3.6*	-3	0	-0.097	31	672	152
COc1cc(C2C(C#N)=C(N)Oc3n[nH]c(C)c32)cc2c1OCO2 (configuration not stated)	-2	-4.8*	0	-4	0.094	8	642	228
Cc1cc(OCC(=O)N2CCOCC2)cc2oc(=O)c3ccccc3c12	-2	-0.02	-4	-191	-0.31	7	/	/
COc1cccc(CN2C(=O)CCC2(C)C(=O)NC2CCCCC2)c1 (configuration not stated)	-4	-3.5*	-9	-6	-0.49	7	582	229
O=C1OC(N2CCN(C(=O)C3CCCO3)CC2)c2ccccc21 (configuration not stated)	2	-0.89	-1	2	0.023	-9	/	/
CN(C(=O)CSc1nc2ccccc2n1CCc1ccccc1)C1CCS(=O)(=O)C1 (configuration not stated)	4	-10*	-3	1	1.4	8	449	203
